High-throughput results from PubChem BioAssay.
Cycloheximide cs: counter-screen for Shiga toxin inhibitors: cycloheximide protein synthesis inhibition; cell reporter, cycloheximide protein synthesis inhibition counterscreen; max response, %; actives 12% (n = 300,000); AID 2314; in the data active means max response mostly above about 13%, no sharp cut-off; inactive means mostly below about 14%; further: read at 38.3 µM for the half of the compounds with a filed dose; 0% is about no effect
LmPK inhibitor: blocks Leishmania mexicana pyruvate kinase activity. Q27686. purified LmPK, Kinase-Glo ATP luminescence, 1 h. Potency, µM (series often up to 57.5 µM), inactives show at the highest dose activity change, negative = inhibition, actives largely listed as inhibitors. actives 0.37% (n = 290,000). AID 1721; further: potency means the concentration at half of the fitted maximal effect; on the % scale 0 is the no-effect control and ±100 the full control effect
Target sequence (Q27686 whole entry, looked up): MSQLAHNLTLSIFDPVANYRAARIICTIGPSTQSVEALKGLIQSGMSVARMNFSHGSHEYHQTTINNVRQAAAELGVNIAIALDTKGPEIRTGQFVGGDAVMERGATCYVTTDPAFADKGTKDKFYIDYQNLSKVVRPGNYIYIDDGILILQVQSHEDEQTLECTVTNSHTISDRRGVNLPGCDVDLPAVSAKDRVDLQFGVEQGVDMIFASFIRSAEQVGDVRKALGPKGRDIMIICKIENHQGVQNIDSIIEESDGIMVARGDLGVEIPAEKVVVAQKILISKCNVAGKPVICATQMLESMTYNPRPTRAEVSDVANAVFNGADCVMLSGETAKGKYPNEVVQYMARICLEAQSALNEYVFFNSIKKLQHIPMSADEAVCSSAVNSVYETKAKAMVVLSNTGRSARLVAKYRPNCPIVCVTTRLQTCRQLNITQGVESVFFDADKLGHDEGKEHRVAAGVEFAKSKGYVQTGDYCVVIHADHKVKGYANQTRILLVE
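In 50 mM imidazole pH 7.2 with 7 mM MgCl2, LmPK (0.1 nM) turned over PEP (0.5 mM) and ADP (0.1 mM) for 1 h at room temperature. Luciferase read-out of ATP.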
NS1 inh: blocks influenza NS1 protein function; Potency, µM (doses to about 46.1 µM), inactives show at the top dose activity, positive = more growth; actives 0.4% (n = 270,000); AID 2326; calls by dose curve; further: potency means the concentration at half of the fitted maximal effect; actives are rising curves; nearly all actives have a fitted effect of over 50% in size
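In this qHTS, NS1 from influenza A is expressed in budding yeast, where it slows growth. Cells are switched from glucose to 2% galactose medium (pH 6.0, -URA), treated with compound, and growth recovery is read at OD600.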
TbPYK inhibitor: T. brucei pyruvate kinase inhibition | Q57TT1 | TbPYK enzyme, Kinase-Glo Plus ATP luminescence, 45 min | Potency, µM (series often up to 76.8 µM), inactives show at the top dose activity, negative = inhibition, hits mostly inhibitors | actives 0.12% (n = 410,000); further: potency means the concentration at half of the fitted maximal effect; on the % scale 0 is the no-effect control and ±100 the full control effect; nearly all actives have a fitted effect of over 50% in size
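Luminescence from Kinase-Glo Plus, added after a 45-minute room-temperature reaction, served as the end-point read-out. The enzyme and substrate were preincubated with compound before ADP (130 uM final) initiated turnover. Concentration-effect curves came from normalized qHTS data.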
Shiga inhibitor: blocks Shiga toxin action in Vero cells. Vero cells, Shiga toxin protein synthesis inhibition reporter. inhibition, % at 38.7 µM. actives 9.2% (n = 290,000). AID 2315; in the data active means inhibition mostly above about 28%, no sharp cut-off; inactive means mostly below about 43%; further: 0% is about no effect
SARS PLP yeast: inhibitors of SARS-CoV papain-like protease in yeast | actives 0.19% (n = 330,000) | AID 485353 | S. cerevisiae expressing SARS-CoV PLpro, growth rescue | Potency, µM (doses to about 32.9 µM), for the others: at the top dose activity, positive = growth rescue, hits mostly activators; calls by dose curve; further: potency means the concentration at half of the fitted maximal effect; 0% is about no effect; nearly all actives have a fitted effect of over 55% in size
Starred values were filed as active, the others as inactive. This is one part of a sample in which hits are shown more often than they occur. Unless noted, the call rests on the fitted dose curve; in most records, active means well fitted curve in the direction sought with a large enough effect; inconclusive means small, poorly fitted or top-dose-only effect, or another doubt; inactive means no such curve, though single readings can be large; an effect the other way counts as inactive or inconclusive.

For COc1cccc2cc(C(C)=O)oc12 the results were Cycloheximide cs -2, LmPK inhibitor -3%, NS1 inh 0%, TbPYK inhibitor -1%, Shiga inhibitor -5 and SARS PLP yeast 3%.
For C=CCN(CC=C)C(=S)NC(=O)c1ccc(OC)cc1 the results were Cycloheximide cs 1, LmPK inhibitor 0%, NS1 inh -4%, TbPYK inhibitor 1%, Shiga inhibitor 23 and SARS PLP yeast 0%.
For S=C(NCC1CCCO1)n1nnc2ccccc21 (configuration not stated) the results were Cycloheximide cs 31*, LmPK inhibitor -4%, NS1 inh inconclusive, TbPYK inhibitor 0%, Shiga inhibitor -1 and SARS PLP yeast -5%.
O=C(COC(=O)/C=C/c1ccccc1[N+](=O)[O-])Nc1ccc(OC(F)F)cc1 was read as Cycloheximide cs 8, LmPK inhibitor -4%, NS1 inh -2%, TbPYK inhibitor -3%, Shiga inhibitor -3 and SARS PLP yeast -2%.
COC(=O)C1=C(C)N(CCCC(=O)O)C(=O)NC1c1ccccc1Cl (configuration not stated) was read as TbPYK inhibitor -2%.
`COc1ccc(C(=O)NC(C)CCc2ccccc2)c(O)c1` (configuration not stated) gave Cycloheximide cs 30*, LmPK inhibitor -2%, NS1 inh -83%, TbPYK inhibitor 5%, Shiga inhibitor 68* and SARS PLP yeast -12%.
`O=c1[nH]cccc1-c1nc2ccccc2[nH]1` gave Cycloheximide cs 21*, LmPK inhibitor -9%, NS1 inh 2%, TbPYK inhibitor -4%, Shiga inhibitor 55* and SARS PLP yeast -1%.
For COc1cccc(-c2ccc3c(N)c(C(=O)c4ccc(Cl)cc4)sc3n2)c1 the results were TbPYK inhibitor 0%.
For CC(O)c1cccc(-c2ccc(CN3C[C@]4(CO)O[C@@H](CO)C[C@@H]4S3(=O)=O)cc2)c1 (some centres not stated) the results were TbPYK inhibitor -2% and SARS PLP yeast -9%.
CC(=O)Nc1c(C)nn(-c2ccccc2)c1N1CCC(C(=O)Nc2ccc(F)cc2Cl)CC1 was read as TbPYK inhibitor 0%.
Screening Cc1ccc(-c2nc(-c3ccccn3)no2)cc1 returned Cycloheximide cs -10, LmPK inhibitor 2.8µM*, NS1 inh -48%, TbPYK inhibitor inconclusive, Shiga inhibitor -11 and SARS PLP yeast -18%.
Screening Cc1nn(-c2ccccc2)c(=S)c2ccccc12 returned Cycloheximide cs 20*, LmPK inhibitor 2%, NS1 inh 2%, TbPYK inhibitor 5%, Shiga inhibitor 60* and SARS PLP yeast 16%.
Screening CN(C(=O)COC(=O)c1ccc(Cl)cc1N)C1CCCCC1 returned Cycloheximide cs 21*, LmPK inhibitor 0%, TbPYK inhibitor -1%, Shiga inhibitor 13 and SARS PLP yeast -10%.
Screening COc1ccc(N2C(=O)CSC2c2ccc([N+](=O)[O-])cc2)cc1 (configuration not stated) returned Cycloheximide cs -3, LmPK inhibitor -3%, NS1 inh 3%, TbPYK inhibitor 2%, Shiga inhibitor -4 and SARS PLP yeast 1%.
For C/C=C(\C=C\[C@@H](C)C/C=C/CC/C=C/C=C\C[C@@H](OC)/C(C)=C\C=C(C)C)CC(=O)O the results were Cycloheximide cs 13 and Shiga inhibitor 25.
Screening COc1ccc(/C=C\C(=O)NCc2ccc3[nH]c(C)cc3c2)cc1OC returned Cycloheximide cs -2, LmPK inhibitor -1%, NS1 inh inconclusive, TbPYK inhibitor -11%, Shiga inhibitor -9 and SARS PLP yeast 19%.
[O-]/C(=C(\C(=S)Nc1cccc2ccccc12)[n+]1ccccc1)c1ccc(OC(F)F)cc1 was read as Cycloheximide cs 10, LmPK inhibitor 18%, TbPYK inhibitor 0%, Shiga inhibitor -5 and SARS PLP yeast -3%.
`COc1ccc(C2SCCN2C(=S)Nc2ccc(Cl)cc2)cc1` (configuration not stated) gave Cycloheximide cs 29*, LmPK inhibitor 1%, NS1 inh 0%, TbPYK inhibitor -1%, Shiga inhibitor 24 and SARS PLP yeast -33%.
For COc1ccc(-c2nc3ncccn3c2Br)cc1 the results were Cycloheximide cs 28*, LmPK inhibitor inconclusive, NS1 inh -34%, TbPYK inhibitor -9%, Shiga inhibitor 73* and SARS PLP yeast -1%.
`COc1ccc(-c2nnn(-c3cc(Cl)cc(Cl)c3)c2N)cc1` gave Cycloheximide cs 16, LmPK inhibitor -3%, NS1 inh -7%, TbPYK inhibitor -10%, Shiga inhibitor 27 and SARS PLP yeast 0%.
S=C(NCc1cccs1)Nc1ccc(Br)cc1Cl was read as Cycloheximide cs 44*, LmPK inhibitor -1%, NS1 inh -9%, TbPYK inhibitor 4%, Shiga inhibitor 81* and SARS PLP yeast 22%.
`CC(=O)c1cccc(NC(=S)N2CCc3ccccc32)c1` gave Cycloheximide cs 63*, LmPK inhibitor -8%, NS1 inh 8%, TbPYK inhibitor -5%, Shiga inhibitor 157* and SARS PLP yeast 2%.
O=[N+]([O-])c1ccc(CSc2nnc3ccccn23)cc1 was read as Cycloheximide cs 7, LmPK inhibitor 2%, NS1 inh 9%, TbPYK inhibitor 0%, Shiga inhibitor 6 and SARS PLP yeast 2%.
Screening CCOc1ccc(NC(=O)c2nsc(Cl)c2Cl)cc1 returned Cycloheximide cs 40*, LmPK inhibitor -5%, NS1 inh -2%, TbPYK inhibitor 2%, Shiga inhibitor 94* and SARS PLP yeast -3%.
`CC(Cc1cccs1)NC(=O)Nc1cccc(Cl)c1` (configuration not stated) gave Cycloheximide cs 59*, LmPK inhibitor 9%, NS1 inh -79%, TbPYK inhibitor -1%, Shiga inhibitor 69* and SARS PLP yeast -29%.
`Cc1cccc(N2CCN(C(=O)c3ccc4c(c3)N(Cc3ccccc3)C(=O)c3ccccc3S4(=O)=O)CC2C)c1` (configuration not stated) gave TbPYK inhibitor -8%.
Screening O=C(COc1cccnc1[N+](=O)[O-])Nc1c(Cl)cccc1Cl returned TbPYK inhibitor 1% and SARS PLP yeast -3%.
Screening Cc1cccc2sc(NC(=O)c3ccc(OCC4CCCO4)cc3)nc12 (configuration not stated) returned Cycloheximide cs 46*, LmPK inhibitor -11%, NS1 inh 2%, TbPYK inhibitor 3%, Shiga inhibitor 100* and SARS PLP yeast 0%.
`C=CCn1c(C)cc(C(=O)CSc2nnc(NC(C)C)s2)c1C` gave Cycloheximide cs 8, LmPK inhibitor -4%, NS1 inh 5%, TbPYK inhibitor -3%, Shiga inhibitor 4 and SARS PLP yeast -18%.
Screening O=c1cc(CCl)[nH]c2nc3ccccc3n12 returned Cycloheximide cs -3, LmPK inhibitor -11%, NS1 inh 0%, TbPYK inhibitor 2%, Shiga inhibitor 14 and SARS PLP yeast -1%.
Screening Cc1ccc(NC(=S)NC2CCCC2)cc1C returned Cycloheximide cs 49*, LmPK inhibitor 3%, NS1 inh -23%, TbPYK inhibitor -6%, Shiga inhibitor active and SARS PLP yeast -38%.
For CN(C)S(=O)(=O)c1ccc(SCC(=O)N2CC(=O)Nc3ccccc32)nc1 the results were TbPYK inhibitor -20% and SARS PLP yeast -3%.
